{"source": "PubChem BioAssay (EPA / NIEHS)", "key": {"[1]": {"assay": "CCTE_Mundy_HCI_Cortical_NOG_NeuriteLength: CCTE's Neurite Outgrowth Assay in rat cortical cells for Neurite Length, Mundy Lab (AID 2284213)", "procedure,_shortened": "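First, rat primary cortical cells were plated and, 2 h later, given test chemical as a 1/10 dilution. Finally, βIII-tubulin immunostaining enabled automated imaging of neurite length.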"}, "[2]": {"assay": "CCTE_Mundy_HCI_Cortical_Synap_Neur_Matur_NeuriteLength: CCTE's Synaptogenesis and Neurite Maturation Assay in rat cortical cells for Neurite Length, Mundy Lab (AID 2284214)", "procedure,_shortened": "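Cultures of rat primary cortical cells received chemical at DIV 7 and were fixed at DIV 12, after glial arrest with AraC at DIV 5. Neurite length was measured by automated imaging of MAP2 immunofluorescence.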"}, "[3]": {"assay": "CCTE_Mundy_HCI_Cortical_Synap_Neur_Matur_SynapseCount: CCTE's Synaptogenesis and Neurite Maturation Assay in rat cortical cells for Synapse Count, Mundy Lab (AID 2284218)", "procedure,_shortened": "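Cells were plated, allowed 2 hr to attach, treated with AraC at DIV 5, then exposed to chemicals from DIV 7 until DIV 12. After fixation and MAP2/synaptophysin immunolabelling, synapses per neuron were quantified by automated imaging against DMSO.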"}, "[4]": {"assay": "CCTE_Mundy_HCI_Cortical_Synap_Neur_Matur_NeuriteCount: CCTE's Synaptogenesis and Neurite Maturation Assay in rat cortical cells for Neurite Count, Mundy Lab (AID 2284222)", "procedure,_shortened": "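In this multiplexed morphology readout, rat primary cortical neurons are fixed at DIV 12 following dosing at DIV 7 and stained for MAP2, synaptophysin and nuclei. High-content image analysis yields neurite count.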"}, "[5]": {"assay": "CCTE_Mundy_HCI_Cortical_Synap_Neur_Matur_CellBodySpotCount: CCTE's Synaptogenesis and Neurite Maturation Assay in rat cortical cells for Cell Body Spot Count, Mundy Lab (AID 2284223)", "procedure,_shortened": "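Primary rat cortical cultures, AraC added at DIV 5; dosed DIV 7 through DIV 12 […]. Fixed, stained for MAP2 and synaptophysin with Hoechst; cell body-associated synaptophysin puncta per neuron counted by high-content imaging, loss vs DMSO.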"}, "[6]": {"assay": "CCTE_Mundy_HCI_hNP1_Pro_ResponderAvgInten: CCTE's Proliferation Assay in human neuroprogenitor cells, Mundy Lab (AID 2284224; active means hit-call score of the fitted dose curve at least 0.9, where 1 is the maximum)", "procedure,_shortened": "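Human neuroprogenitors (hNP1, WA09 lineage) receive test chemical after 40 to 44 hours of attachment. A four-hour BrdU pulse begins twenty hours later, followed by fixation and high content imaging; signal is referenced to DMSO controls.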"}, "[7]": {"assay": "UKN2_HCS_IMR90_cell_viability: Viability Assessment in the University of Konstanz (UKN) Leist Lab Neural Crest Cell Migration Assay in human induced IMR90 Pluripotent Stem Cells (UKN2) (AID 2284233)", "procedure,_shortened": "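cMINC format, iPSC-derived neural crest (IMR90); 24 h migration (EGF/FGF, N2-S), then 24 h toxicant. Calcein-AM/H-33342 stain 30 min; fluorescence intensity by HCS; DMSO-normalised, bidirectional fitting.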"}, "[8]": {"assay": "CCTE_Mundy_HCI_Cortical_NOG_NeuronCount: CCTE's Neurite Outgrowth Assay in rat cortical cells for Neuron Count, Mundy Lab (AID 2284236; active means hit-call score of the fitted dose curve at least 0.9, where 1 is the maximum;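 further: cells exposed to compound for about 48 hours before fixation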)", "procedure,_shortened": "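Read-out: neuron number by high-content imaging of betaIII-tubulin (Alexa Fluor-488) and Hoechst-labelled rat primary cortical cells.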"}, "[9]": {"assay": "CCTE_Mundy_HCI_Cortical_NOG_BPCount: CCTE's Neurite Outgrowth Assay in rat cortical cells for Branch Point Count, Mundy Lab (AID 2284237)", "procedure,_shortened": "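Measured 50.33 h after dosing, this morphology endpoint uses rat primary cortical cultures labelled for betaIII-tubulin. Branch points are quantified by high-content imaging, with DMSO as negative control and baseline.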"}, "[10]": {"assay": "CCTE_Mundy_HCI_hNP1_Casp3_7: CCTE's Caspase-Glo 3/7 Assay in human neuroprogenitor cells for Apoptosis, Mundy Lab (AID 2284240)", "procedure,_shortened": "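Neuroepithelial-lineage stem cells from WA09 embryonic cells were treated with chemicals after 40–44 h of culture. Twenty-four hours later, caspase-3/7 activation was detected luminescently after a 30 min room-temperature reagent step, with DMSO as baseline.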"}, "[11]": {"assay": "CCTE_Mundy_HCI_hNP1_CellTiter: CCTE's Cell Titer-Glo 2 Assay in human neuroprogenitor cells for Viability, Mundy Lab (AID 2284241; active means hit-call score of the fitted dose curve at least 0.9, where 1 is the maximum)", "procedure,_shortened": "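Measures ATP content in human neural progenitors derived from WA09 embryonic cells. Read-out at 26.5 hours after dosing, with DMSO serving as the negative control and baseline.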"}, "[12]": {"assay": "IUF_NPC2a_radial_glia_migration_120hr: Leibniz Research Institute for Environmental Medicine (IUF) 120-hour Neural Progenitor Cell Migration Assay for Radial Glia Migration (NPC2a) (AID 2284298)", "procedure,_shortened": "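Human fetal-cortex neural progenitor spheres (0.3 mm) plated on poly-D-lysine/laminin in N2 differentiation medium, exposed 120 h at 37C with half-medium renewal at day 3. Radial glia migration distance (um) measured from Hoechst-stained nuclei images; DMSO baseline.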"}, "[13]": {"assay": "IUF_NPC2a_radial_glia_migration_72hr: Leibniz Research Institute for Environmental Medicine (IUF) 72-hour Neural Progenitor Cell Migration Assay for Radial Glia Migration (NPC2a) (AID 2284299)", "procedure,_shortened": "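Single 0.3 mm neurospheres were plated per well in N2 differentiation medium and exposed from the start of differentiation. After 72 hours, brightfield images were taken and radial glia migration from the sphere core edge was measured manually in four directions, averaged per well.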"}, "[14]": {"assay": "IUF_NPC2b_neuronal_migration_120hr: Leibniz Research Institute for Environmental Medicine (IUF) 120-hour Neural Progenitor Cell Migration Assay for Neuron Migration (NPC2b) (AID 2284300)", "procedure,_shortened": "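0.3 mm hNPC spheres on poly-D-lysine/laminin in N2 differentiation medium exposed 120 h, half-medium refresh day 3; 7 concentrations, DMSO max 0.1%. Neuron (TUBB3) distance from sphere core by ICC imaging, normalised to radial glia migration.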"}, "[15]": {"assay": "IUF_NPC3_neuronal_differentiation_120hr: Leibniz Research Institute for Environmental Medicine (IUF) 120-hour Neuronal Differentiation Assay (NPC3) (AID 2284301)", "procedure,_shortened": "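Neuronal differentiation of primary human neural progenitors measured by high-content imaging: percent TUBB3+ of Hoechst+ nuclei within migrated area at 120 h, seven-point serial dilution plus solvent control, gain or loss relative to DMSO.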"}, "[16]": {"assay": "IUF_NPC4_neurite_length_120hr: Leibniz Research Institute for Environmental Medicine (IUF) 120-hour Neuronal Morphology Assay for Neurite Length (NPC4) (AID 2284302)", "procedure,_shortened": "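Neurons from differentiating human fetal neural progenitor spheres are scored for average neurite length after five days of compound exposure. Fitting uses DMSO as negative control.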"}, "[17]": {"assay": "IUF_NPC5_oligodendrocyte_differentiation_120hr: Leibniz Research Institute for Environmental Medicine (IUF) 120-hour Oligodendrocyte Differentiation Assay (NPC5) (AID 2284304; active means hit-call score of the fitted dose curve at least 0.9, where 1 is the maximum;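 further: share of O4-positive cells among Hoechst nuclei found by CNN image analysis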)", "procedure,_shortened": "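Human fetal neural progenitor spheres (0.3 mm) plated on poly-D-lysine/laminin in N2 differentiation medium and exposed for 120 h at 7 concentrations, with half-medium renewal at day 3. O4-positive cells identified by CNN, expressed as percent of Hoechst nuclei.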"}, "[18]": {"assay": "IUF_NPC4_neurite_area_120hr: Leibniz Research Institute for Environmental Medicine (IUF) 120-hour Neuronal Morphology Assay for Neurite Area (NPC4) (AID 2284305; active means hit-call score of the fitted dose curve at least 0.9, where 1 is the maximum)", "procedure,_shortened": "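Endpoint at 120 h: automated imaging of TUBB3/Hoechst-stained differentiating human neural progenitor spheres, neurite area per neuron from skeletonization. DMSO solvent control, not above 0.1%, set the baseline; medium was half-replaced on day 3.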"}, "[19]": {"assay": "IUF_NPC2-5_cytotoxicity_72hr: Cytotoxicity Assessment at 72 hours in the Leibniz Research Institute for Environmental Medicine (IUF) Neural Progenitor Cell Migration and Differentiation Assay for Cytotoxicity (NPC2-5) (AID 2284306; active means hit-call score of the fitted dose curve at least 0.9, where 1 is the maximum;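 further: LDH release into supernatant measured by resorufin fluorescence marking membrane damage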)", "procedure,_shortened": "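Primary human neural progenitor spheres migrate and differentiate on laminin. Compound is present from the start of differentiation, with DMSO kept at or below 0.1%. At 72 h, supernatant LDH is quantified fluorometrically, with values fitted in the positive direction.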"}, "[20]": {"assay": "IUF_NPC2-5_cytotoxicity_120hr: Cytotoxicity Assessment at 120 hours in the Leibniz Research Institute for Environmental Medicine (IUF) Neural Progenitor Cell Migration and Differentiation Assay (NPC2-5) (AID 2284307; active means hit-call score of the fitted dose curve at least 0.9, where 1 is the maximum)", "procedure,_shortened": "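Human fetal (GW 16-19) neural progenitor spheres (0.3 mm) plated on poly-D-lysine/laminin in N2 differentiation medium, exposed 120 h with half-medium renewal at day 3; 7 concentrations plus solvent control, DMSO ≤0.1%. LDH release in supernatant read by resorufin fluorescence.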"}, "[21]": {"assay": "IUF_NPC2-5_cell_number_120hr: Cell Number Assessment at 120 hours in the Leibniz Research Institute for Environmental Medicine (IUF) Neural Progenitor Cell Migration and Differentiation Assay (NPC2-5) (AID 2284308)", "procedure,_shortened": "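Human fetal neural progenitor spheres (0.3 mm) plated on poly-D-lysine/laminin in N2 differentiation medium, exposed five days across 7 concentrations with half-medium refresh at day 3. Hoechst-positive nuclei counted in migration area at 120 h, relative to DMSO.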"}, "[22]": {"assay": "IUF_NPC2-5_viability_120hr: Viability Assessment at 120 hours in the Leibniz Research Institute for Environmental Medicine (IUF) Neural Progenitor Cell Migration and Differentiation Assay (NPC2-5) (AID 2284312)", "procedure,_shortened": "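Human fetal (GW 16-19) neural progenitor spheres of 0.3 mm were plated on poly-D-lysine/laminin in N2 differentiation medium and exposed from day 0 for 120 h, with half-medium refresh at day 3. Viability was read as alamar blue resazurin-to-resorufin fluorescence against DMSO.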"}, "[23]": {"assay": "CCTE_Mundy_HCI_iCellGluta_NOG_NeuriteLength: CCTE's Neurite Outgrowth Assay in iCellGluta cells for Neurite Length, Mundy Lab (AID 2284318; active means hit-call score of the fitted dose curve at least 0.9, where 1 is the maximum)", "procedure,_shortened": "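Automated high-content imaging of betaIII-tubulin (Alexa Fluor-488) and Hoechst-stained cells gave neurite length, normalized to the DMSO baseline.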"}, "[24]": {"assay": "IUF_NPC1_cytotoxicity_72hr: Cytotoxicity Assessment at 72 hours in the Leibniz Research Institute for Environmental Medicine (IUF) Neural Progenitor Cell Proliferation Assay (NPC1) (AID 2284332; active means hit-call score of the fitted dose curve at least 0.9, where 1 is the maximum;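 further: rising LDH signal means more cytotoxicity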)", "procedure,_shortened": "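Membrane-integrity loss is scored from LDH released into the medium, detected as resorufin fluorescence, with activity fitted upward relative to baseline. Test material stays on human fetal-derived progenitor spheres for 72 h.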"}, "[25]": {"assay": "CCTE_Mundy_HCI_iCellGluta_NOG_NeuriteCount: CCTE's Neurite Outgrowth Assay in iCellGluta cells for Neurite Count, Mundy Lab (AID 2284342; active means hit-call score of the fitted dose curve at least 0.9, where 1 is the maximum;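 further: chemical exposure about 48 hours starting 2 hours after plating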)"}}, "note": "Records with an inconclusive call do not appear. The source made the active and inactive calls. How the source made its calls, unless noted: active means hit-call score of the fitted dose curve at least 0.9, where 1 is the maximum; inactive means score below 0.9."}
{"smiles": "CCCCCC(C)(CC)C(=O)NC", "note": "(stereo not given)", "values": [{"measurement": "outcome", "setting": "[1]", "value": "inactive"}, {"measurement": "outcome", "setting": "[2]", "value": "inactive"}, {"measurement": "outcome", "setting": "[3]", "value": "inactive"}, {"measurement": "outcome", "setting": "[4]", "value": "inactive"}, {"measurement": "outcome", "setting": "[5]", "value": "inactive"}, {"measurement": "outcome", "setting": "[6]", "value": "inactive"}, {"measurement": "outcome", "setting": "[7]", "value": "inactive"}, {"measurement": "outcome", "setting": "[8]", "value": "inactive"}, {"measurement": "outcome", "setting": "[9]", "value": "inactive"}, {"measurement": "outcome", "setting": "[10]", "value": "inactive"}, {"measurement": "outcome", "setting": "[11]", "value": "inactive"}, {"measurement": "outcome", "setting": "[12]", "value": "inactive"}, {"measurement": "AC50", "setting": "[13]", "value": "1020 nM (active)"}, {"measurement": "outcome", "setting": "[14]", "value": "inactive"}, {"measurement": "outcome", "setting": "[15]", "value": "inactive"}, {"measurement": "outcome", "setting": "[16]", "value": "inactive"}, {"measurement": "outcome", "setting": "[17]", "value": "inactive"}, {"measurement": "outcome", "setting": "[18]", "value": "inactive"}, {"measurement": "outcome", "setting": "[19]", "value": "inactive"}, {"measurement": "outcome", "setting": "[20]", "value": "inactive"}, {"measurement": "outcome", "setting": "[21]", "value": "inactive"}, {"measurement": "outcome", "setting": "[22]", "value": "inactive"}, {"measurement": "outcome", "setting": "[23]", "value": "inactive"}, {"measurement": "outcome", "setting": "[24]", "value": "inactive"}, {"measurement": "outcome", "setting": "[25]", "value": "inactive"}]}
